Screening results deposited in PubChem by The Scripps Research Institute Molecular Screening Center.
pPAFAH FP inh = pPAFAH enzyme inhibitors, primary screen, biochemical, fluorescence polarization, human; Platelet-activating factor acetylhydrolase (Homo sapiens), Q13093; recombinant pPAFAH, FP-rhodamine probe fluorescence polarization; inhibition, % at 3.39 µM; 330,000 tested, 1.5% active; AID 463082, 2010;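 active = inhibition above the mean inhibition across the screen plus 3 SD, cut at about 25% in these data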;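 note: inhibitors block binding of the rhodamine activity-based probe so polarization drops; 0% = enzyme with DMSO and 100% = wells lacking pPAFAH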
Target sequence (Q13093 whole entry, looked up): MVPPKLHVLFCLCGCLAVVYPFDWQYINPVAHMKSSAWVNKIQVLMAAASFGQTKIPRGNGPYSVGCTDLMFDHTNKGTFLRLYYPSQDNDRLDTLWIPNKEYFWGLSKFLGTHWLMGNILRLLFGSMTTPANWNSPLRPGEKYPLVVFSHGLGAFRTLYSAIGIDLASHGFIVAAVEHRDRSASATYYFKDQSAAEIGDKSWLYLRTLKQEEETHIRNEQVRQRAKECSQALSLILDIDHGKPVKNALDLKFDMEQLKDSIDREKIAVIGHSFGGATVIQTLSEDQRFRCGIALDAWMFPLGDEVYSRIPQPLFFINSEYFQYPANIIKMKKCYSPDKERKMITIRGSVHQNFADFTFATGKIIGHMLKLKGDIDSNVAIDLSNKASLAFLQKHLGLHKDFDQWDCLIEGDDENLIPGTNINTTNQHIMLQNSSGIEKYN
PAFAH1B2 inh = PAFAH1B2 enzyme inhibitors, primary screen, biochemical, fluorescence polarization, human; 340,000 tested, 1.2% active; inhibition, % at 3.39 µM; AID 492953, 2010; recombinant PAFAH1B2, FP-rhodamine activity probe;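 active = inhibition above the mean of all tested compounds plus 3 SD, cut at about 24% in these data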;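 note: 0% = enzyme with DMSO and 100% = wells lacking PAFAH1B2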
PAFAH2 inh = PAFAH2 enzyme inhibitors, primary screen, biochemical, fluorescence polarization, human; Platelet-activating factor acetylhydrolase 2, cytoplasmic (Homo sapiens), Q99487; recombinant PAFAH2, FP-rhodamine activity probe; inhibition, % at 3.39 µM; 340,000 tested, 0.99% active;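 active = inhibition above the mean over all tested compounds plus 3 SD, cut at about 30% in these data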;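 note: inhibitors block probe labeling of enzyme so polarization drops; 0% = enzyme with DMSO and 100% = wells lacking PAFAH2 protein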
ZTA DNA inh = ZTA (EBV) inhibition in EBNA-1 counter-screen; 320,000 tested, 0.15% active; AID 2234; inhibition, % at 11 µM; ZTA-DNA binding, fluorescence polarization; in the data active = inhibition above about 33%
PAFAH1B3 inh = PAFAH1B3 enzyme inhibitors, primary screen, biochemical, fluorescence polarization, human. 340,000 tested, 0.28% active. inhibition, % at 3.39 µM. recombinant PAFAH1B3, FP-rhodamine probe. Platelet-activating factor acetylhydrolase IB subunit alpha1 (Homo sapiens), Q15102;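 active = inhibition above the screen-wide average of all tested compounds plus 3 SD, cut at about 25% in these data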;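 note: 0% = enzyme with DMSO only and 100% = wells lacking PAFAH1B3 protein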
EBNA-1 inh = EBNA-1 DNA-binding inhibitors, primary screen, biochemical, fluorescence polarization; inhibition, % at 14.8 µM; 300,000 tested, 0.34% active; in the data active = inhibition above about 28%
Numbers without * were called inactive. Only some compounds are listed: those with a hit (about 2.9% of all), similar ones and a draw of the others.

What do the screens show for `O=C(COC(=O)/C=C/c1ccc(Cl)c(Cl)c1)NC1CC1`?
pPAFAH FP inh: 6; PAFAH1B2 inh: 9; PAFAH2 inh: 17; PAFAH1B3 inh: 7

What do the screens show for `O=C(COC(=O)c1ccccc1[N+](=O)[O-])Nc1nnc(-c2ccccc2)o1`?
pPAFAH FP inh: 6; PAFAH1B2 inh: 1; PAFAH2 inh: 9; ZTA DNA inh: 3; PAFAH1B3 inh: 7; EBNA-1 inh: 3

What do the screens show for `Cc1c(C)c2ccc(OCC(=O)N[C@@H](Cc3ccccc3)C(=O)O)cc2oc1=O`?
pPAFAH FP inh: 1; PAFAH1B2 inh: -1; PAFAH2 inh: -3; ZTA DNA inh: 10; PAFAH1B3 inh: 7; EBNA-1 inh: 5

How did CSCCC(NS(=O)(=O)c1ccccc1F)C(=O)OCc1ccccc1Cl (configuration not stated) do in these assays?
pPAFAH FP inh: 4; PAFAH1B2 inh: 9; PAFAH2 inh: 5; ZTA DNA inh: 11; PAFAH1B3 inh: 5; EBNA-1 inh: 6

What do the screens show for `CCOC(CNC(=O)C(=O)Nc1cc2c3c(c1)CCN3C(=O)CC2)OCC`?
pPAFAH FP inh: -1; PAFAH1B2 inh: 5; PAFAH2 inh: -5; ZTA DNA inh: -15; PAFAH1B3 inh: -1; EBNA-1 inh: -10

Results for COc1cc(CCC(=O)OCC(=O)Nc2cc(S(=O)(=O)N3CCOCC3)ccc2Cl)cc(OC)c1OC ?
PAFAH1B2 inh: 0; PAFAH2 inh: 11; PAFAH1B3 inh: -2

What do the screens show for `CCOC(=O)c1c(S(=O)(=O)NCc2ccc(C)o2)c(C)n(C)c1C`?
pPAFAH FP inh: -6; PAFAH1B2 inh: -1; PAFAH2 inh: -2; ZTA DNA inh: 4; PAFAH1B3 inh: 10; EBNA-1 inh: -8

Results for Cc1cc(C)c(C(=O)N2CCCC(N3CCN(c4ccc(F)cc4)CC3)C2)o1 (configuration not stated) ?
pPAFAH FP inh: -3; PAFAH1B2 inh: 1; PAFAH2 inh: 0; ZTA DNA inh: -2; PAFAH1B3 inh: 1; EBNA-1 inh: 4

How did Cc1ccc(-c2c3c(nc4sc(C(N)=O)c(N)c24)CCC3)cc1 do in these assays?
pPAFAH FP inh: 28*; PAFAH1B2 inh: -7; PAFAH2 inh: 0; ZTA DNA inh: -5; PAFAH1B3 inh: 4; EBNA-1 inh: 2

Results for CCCCNC(=O)c1ccc(CS(=O)(=O)Cc2ccccc2F)o1 ?
pPAFAH FP inh: 25*; PAFAH1B2 inh: 9; PAFAH2 inh: -1; ZTA DNA inh: -14; PAFAH1B3 inh: 6; EBNA-1 inh: -10

How did COc1cc(CNc2ccc(N3CCCC3)cc2)ccc1OCc1ccccc1 do in these assays?
pPAFAH FP inh: 29*; PAFAH1B2 inh: 2; PAFAH2 inh: 6; ZTA DNA inh: 76*; PAFAH1B3 inh: 18; EBNA-1 inh: 74*

How did CNc1ccccc(C(=O)/C=C/c2ccccc2OC)c1=O do in these assays?
pPAFAH FP inh: 28*; PAFAH1B2 inh: 4; PAFAH2 inh: 15; ZTA DNA inh: 8; PAFAH1B3 inh: 18; EBNA-1 inh: 7

Results for N#Cc1c(NC(=O)C2CC=CCC2C(=O)O)sc2c1CCCCCC2 (configuration not stated) ?
pPAFAH FP inh: -2; PAFAH1B2 inh: 45*; PAFAH2 inh: 6; ZTA DNA inh: 10; PAFAH1B3 inh: 4; EBNA-1 inh: -1

What do the screens show for `Cc1ccc(CSc2nc3c(c(=O)[nH]2)CCC3)cc1`?
pPAFAH FP inh: 8; PAFAH1B2 inh: 25*; PAFAH2 inh: 2; ZTA DNA inh: -15; PAFAH1B3 inh: 10; EBNA-1 inh: 4

What do the screens show for `NS(=O)(=O)c1ccc(Nc2nc3ccccc3nc2NS(=O)(=O)c2cccc([N+](=O)[O-])c2)cc1`?
pPAFAH FP inh: 31*; PAFAH1B2 inh: 13; PAFAH2 inh: 4; ZTA DNA inh: -8; PAFAH1B3 inh: 17; EBNA-1 inh: 0
